Some test systems named below: SR leukemia; RPMI-8226 leukemia; OVCAR-8 ovarian; OVCAR-5 ovarian; OVCAR-4 ovarian; SK-OV-3 ovarian; IGROV1 ovarian; OVCAR-3 ovarian; HS 578T breast; NCI/ADR-RES ovarian.
Common to all, as to test: NCI-60 one-dose screen, 48 h (100 = growth as untreated, 0 = no growth, -100 = all killed)
Holding throughout (settings): 10 µM unless noted

Compounds without any hit were thinned out: in the full panel of roughly 83,000, 20% have a hit.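 Compound tested at a single concentration for 48 hours in 96-well plates; a percent growth value below 10 was scored as active.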 Values without a mark were called inactive. Active and inactive are the calls of the source.

On to `CCCCNC(=O)Oc1ccc(/C(=C(/CC)Cc2ccccc2)c2ccc(OCCN3CCCCCC3)cc2)cc1`, for which the growth in the assay on SR leukemia is -24.6% (active); in the assay with RPMI-8226 leukemia it was -27.6% (active); in the assay on OVCAR-8 ovarian, 14%; with OVCAR-5 ovarian, 73.6%; in the assay with OVCAR-4 ovarian, 32.9%; in the assay on SK-OV-3 ovarian, 82.7%. The growth was 42.3% in the assay on IGROV1 ovarian, 72.2% in the assay on OVCAR-3 ovarian, 56.6% in the assay with HS 578T breast and 53.8% in the assay with NCI/ADR-RES ovarian.

Take `Cc1cccnc1NC(=S)Nc1ncccc1C`: the growth in the assay on SR leukemia was 88.5%; in the assay on RPMI-8226 leukemia, 80.9%; in the assay with OVCAR-8 ovarian it was 99.3%; in the assay on OVCAR-5 ovarian it was 124%; with OVCAR-4 ovarian it was 134%; in the assay on SK-OV-3 ovarian, -65.6% (active). The growth in the assay on IGROV1 ovarian was 103%; with OVCAR-3 ovarian it was 100%; in the assay with HS 578T breast, 111%; with NCI/ADR-RES ovarian it was 117%.

In the case of `O=C(OCc1ccc2c(Cl)cc(Cl)c(O)c2n1)n1cncn1`, the growth is 23.1% in the assay on SR leukemia; 32.9% in the assay with RPMI-8226 leukemia; 20.7% in the assay on OVCAR-8 ovarian; 81.8% in the assay with OVCAR-5 ovarian; 25.1% in the assay with OVCAR-4 ovarian; 39% in the assay with SK-OV-3 ovarian. The growth was 32.9% in the assay on IGROV1 ovarian, 30.7% with OVCAR-3 ovarian, 67.4% with HS 578T breast and 5.53% (active) with NCI/ADR-RES ovarian.

With `COC(=O)CCC(=O)C(=O)OC`, the growth in the assay on SR leukemia is -26.4% [10 mM] (active); in the assay on RPMI-8226 leukemia, -8.65% [10 mM] (active); in the assay on OVCAR-8 ovarian, 31.8% [10 mM]; in the assay with OVCAR-5 ovarian, 23.6% [10 mM]; with OVCAR-4 ovarian, 47.8% [10 mM]; with SK-OV-3 ovarian, 3.77% [10 mM] (active). The growth is 9.89% [10 mM] (active) in the assay on IGROV1 ovarian, 5.88% [10 mM] (active) with OVCAR-3 ovarian, 25.2% [10 mM] in the assay with HS 578T breast and 33.1% [10 mM] in the assay with NCI/ADR-RES ovarian.

`Cc1ccc(/C=C2\CN(C(=O)OC(C)(C)C)C/C(=C\c3ccc(C)cc3)C2=O)cc1`: the growth is -13.1% (active) in the assay with SR leukemia; -25.8% (active) in the assay on RPMI-8226 leukemia; 25% in the assay on OVCAR-8 ovarian; 112% with OVCAR-5 ovarian; 65.4% in the assay with OVCAR-4 ovarian; 104% in the assay with SK-OV-3 ovarian. For the same compound, the growth in the assay with IGROV1 ovarian is 69.3%; in the assay with OVCAR-3 ovarian it was 7.18% (active); in the assay with HS 578T breast, 59.6%; in the assay with NCI/ADR-RES ovarian, 76.3%.

As to `COc1ccc(C(=O)C2C(c3ccc(OC)cc3)CN(C)C23C(=O)Nc2ccccc23)cc1` (stereo not given), the growth in the assay with SR leukemia is 98%; in the assay with RPMI-8226 leukemia it was 88.6%; with OVCAR-8 ovarian it was 95.5%; in the assay on OVCAR-5 ovarian, 88.6%; in the assay on OVCAR-4 ovarian it was 83.6%; with SK-OV-3 ovarian it was 91.4%. The growth in the assay on IGROV1 ovarian was 80.8%; with OVCAR-3 ovarian it was 97.8%; in the assay on HS 578T breast, 93.2%; with NCI/ADR-RES ovarian, 76.7%.

On to `Cn1cccc1C(=O)C1C(c2cccc([N+](=O)[O-])c2)C2C3CCCCC3CN2C12C(=O)Nc1ccc(Cl)cc12` (stereo not given), for which the growth was 5.9% (active) in the assay with SR leukemia; 19.6% in the assay on RPMI-8226 leukemia; 63.8% in the assay with OVCAR-8 ovarian; 68.1% with OVCAR-5 ovarian; 70.5% with OVCAR-4 ovarian; 70.1% in the assay on SK-OV-3 ovarian. In addition, the growth in the assay on IGROV1 ovarian was 8.94% (active); in the assay with OVCAR-3 ovarian, 70.2%; in the assay on HS 578T breast it was 55.7%; in the assay on NCI/ADR-RES ovarian it was 51%.

Take `OCCNCCCOc1ccc2ncnc(Nc3ccc(Oc4cccc(C(F)(F)F)c4)c(Cl)c3)c2c1`: the growth is 5.48% (active) with SR leukemia; -12.1% (active) in the assay on RPMI-8226 leukemia; 32.1% in the assay with OVCAR-8 ovarian; 72.8% in the assay with OVCAR-5 ovarian; 5.48% (active) in the assay on OVCAR-4 ovarian; 13.7% in the assay with SK-OV-3 ovarian. Besides, the growth was -35% (active) in the assay with IGROV1 ovarian, 3.15% (active) in the assay on OVCAR-3 ovarian, 34.2% with HS 578T breast and 69.1% with NCI/ADR-RES ovarian.

With `COC(=O)[C@]1(C)CCC[C@]2(C)[C@H]3C[C@H]4C(C(C)C)=C[C@]3(CC[C@H]21)[C@H]1[C@@H]4[C@@H](OCCC#N)CC[C@@H]1OCCC#N`, the growth was 2.88% (active) in the assay with SR leukemia; -16.1% (active) in the assay with RPMI-8226 leukemia; 51.5% in the assay on OVCAR-8 ovarian; 92.8% in the assay with OVCAR-5 ovarian; 30.7% in the assay with OVCAR-4 ovarian; 75.8% in the assay with SK-OV-3 ovarian. Besides, the growth was 41.5% in the assay with IGROV1 ovarian, 22.7% in the assay with OVCAR-3 ovarian, 59.4% with HS 578T breast and 41.8% in the assay on NCI/ADR-RES ovarian.

As for `CCNc1cc(-c2cccc(OC(F)(F)F)c2)nc2ccc(N3CCCC3)cc12`, the growth with SR leukemia is 6.47% (active); in the assay with RPMI-8226 leukemia, -2.09% (active); in the assay on OVCAR-8 ovarian it was 5.54% (active); in the assay with OVCAR-5 ovarian, 27.9%; in the assay with OVCAR-4 ovarian, 14.5%; with SK-OV-3 ovarian it was 17.7%. In addition, the growth was 27.1% in the assay on IGROV1 ovarian, -18% (active) with OVCAR-3 ovarian, 70.5% in the assay with HS 578T breast and 0.328% (active) with NCI/ADR-RES ovarian.

Turning to `C[C@]12CC[C@@H]3c4ccc(O)c([N+](=O)[O-])c4CC[C@H]3[C@@H]1CCC2=O`, the growth with SR leukemia is 115%; in the assay on RPMI-8226 leukemia, 90.5%; in the assay with OVCAR-8 ovarian, 112%; in the assay with OVCAR-5 ovarian, 92%; in the assay with OVCAR-4 ovarian it was 81.1%; in the assay with SK-OV-3 ovarian it was 123%. The growth is 80.6% in the assay with IGROV1 ovarian, 104% in the assay on OVCAR-3 ovarian, 78% with HS 578T breast and 94.9% in the assay with NCI/ADR-RES ovarian.

Regarding `CCOC(=O)c1cc(C(=O)c2cc(OC)c(OC)c(OC)c2)n2ccc(-c3ccncc3)cc12`, the growth in the assay with SR leukemia was 69.4%; in the assay with RPMI-8226 leukemia it was 56.9%; with OVCAR-8 ovarian, 90.5%; with OVCAR-5 ovarian it was 113%; in the assay with OVCAR-4 ovarian it was 96.3%; in the assay with SK-OV-3 ovarian, 87%. The growth with IGROV1 ovarian is 111%; in the assay on OVCAR-3 ovarian it was 109%; with HS 578T breast, 86.8%; in the assay on NCI/ADR-RES ovarian it was 99.2%.

`CCNC(=O)c1[nH]cc(-c2ccccc2)c1-c1cc(OC)c2c(c1OC)OCO2`: the growth is 93% with SR leukemia; 99% in the assay with RPMI-8226 leukemia; 98.9% in the assay with OVCAR-8 ovarian; 98.5% in the assay with OVCAR-5 ovarian; 98.6% in the assay on OVCAR-4 ovarian; 90.3% in the assay on SK-OV-3 ovarian. The growth in the assay with IGROV1 ovarian was 88.5%; with OVCAR-3 ovarian, 104%; with HS 578T breast it was 93.2%; in the assay on NCI/ADR-RES ovarian it was 93%.

Values taken from PubChem BioAssay (NCI).
